Inconclusive results are not listed. A call without a number means that no potency is given here. Active and inactive are the calls of the source. Calls follow the shape of the full dose curve.
Assay: p53 small molecule agonists, cell-based qHTS assay with rat liver microsomes (AID 1963578)
Conditions: HCT-116 p53RE-bla, beta-lactamase ratio, 16 h; series mostly up to 66 µM
In short: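 Quantitative HTS of the Tox21 10K library: p53RE-bla cells, rat liver microsomes plus NADPH at 0.5 mg/mL final each, 16 h at 37 C, beta-lactamase fluorescence detection.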

SMILES | Potency
CN(C)C(=S)SSC(=S)N(C)C | inactive
CCC(Cl)[N+](=O)[O-] (stereo not given) | inactive
O=C(O)C1C2CCC(O2)C1C(=O)O (stereo not given) | inactive
CCC(C)Cl (stereo not given) | inactive
CN(C)NC(=O)CCC(=O)O | inactive
Oc1ccc(Cl)cc1Cl | inactive
C=CCCC#N | inactive
C=CCN1CC[C@]23CCCC[C@H]2[C@H]1Cc1ccc(O)cc13 | inactive
CCCC[N+]1(C)CCCC1 | inactive
CC1(C)[C@H](C(=O)O[C@H](C#N)c2cccc(Oc3ccccc3)c2)[C@@H]1/C=C(\Cl)C(F)(F)F | inactive
O=C(O)C1C(C(=O)O)C2(Cl)C(Cl)=C(Cl)C1(Cl)C2(Cl)Cl (stereo not given) | inactive
CNC(C)(C)Cc1ccccc1 | inactive
CCN(CC)c1ccccc1 | inactive
O=[N+]([O-])c1c(Cl)c(Cl)c(Cl)c(Cl)c1Cl | inactive
CN(C)N | inactive
CC(C)=CCN1CC[C@@]2(C)c3cc(O)ccc3C[C@@H]1[C@@H]2C | inactive
CCCCN(CC)C(=O)SCCC | inactive
Clc1ccc(C(c2ccc(Cl)cc2)C(Cl)(Cl)Cl)cc1 | inactive
Oc1cc(Cl)ccc1Oc1ccc(Cl)cc1Cl | inactive
CCCCCCC#N | inactive

SMILES | Potency
N#Cc1ccc(O)cc1 | inactive
O=NN1CCCCC1 | inactive
CCCCC(CC)CO[N+](=O)[O-] (stereo not given) | inactive
CC(=O)[O][Hg][c]1ccccc1 | inactive
COP(=O)(NC(C)=O)SC (stereo not given) | inactive
c1cc2c3c(cccc3c1)CC2 | inactive
CCCCOC(=O)CCC(=O)OCCCC | inactive
NC(=S)c1c(Cl)cccc1Cl | inactive
CCCCN(CCCC)N=O | inactive
OCC(Br)CBr (stereo not given) | inactive
O=P(OCC(Br)CBr)(OCC(Br)CBr)OCC(Br)CBr (stereo not given) | inactive
CCOP(=S)(OCC)Oc1cnc2ccccc2n1 | inactive
CCOP(=S)(OCC)Oc1ccc2c(C)c(Cl)c(=O)oc2c1 | inactive
CC(C)CON=O | inactive
O=P(O)(O)CCCl | inactive
Cc1ccc2c(C)cccc2c1 | inactive
[O-][Cl+2]([O-])O | inactive
ClC1=C(Cl)[C@]2(Cl)[C@@H]3[C@@H](Cl)[C@@H](Cl)C[C@@H]3[C@@]1(Cl)C2(Cl)Cl | inactive
Cc1ccc2ccccc2c1 | inactive
ClC1C(Cl)C(Cl)C(Cl)C(Cl)C1Cl (stereo not given) | inactive
